# An excerpt weighted towards active compounds, which were near 5.1% of everything screened.
# CRFR2-BP antag: blocks CRF-induced signaling of the CRF-BP/CRF-R2 complex | inhibition, % at 11.8 µM | HEK293 CRF-R2/CRF-BP, CRF-induced calcium fluorescence | actives 0.59% (n = 350,000) | AID 588475;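 active means inhibition of the ligand-induced calcium signal above about 50% at the single tested concentration, limit read from the data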
# ANO1 activ: activators or potentiators of mouse TMEM16A chloride channel. Q8BHY3. HEK293 TMEM16A/YFP-H148Q/I152L, iodide quench fluorescence; active compounds read low. actives 0.3% (n = 340,000). B-score at 10 µM;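 active means fluorescence-ratio B-score plate-corrected deviation score at least 3 library SD below zero, with starting fluorescence score within 5 deviations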;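 further: channel opened by trigger with iodide after compound preincubation; score built on the fluorescence ratio of max minus min over baseline; more negative score means more quench and so TMEM16A activation or potentiation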
# Target sequence (Q8BHY3 whole entry, looked up): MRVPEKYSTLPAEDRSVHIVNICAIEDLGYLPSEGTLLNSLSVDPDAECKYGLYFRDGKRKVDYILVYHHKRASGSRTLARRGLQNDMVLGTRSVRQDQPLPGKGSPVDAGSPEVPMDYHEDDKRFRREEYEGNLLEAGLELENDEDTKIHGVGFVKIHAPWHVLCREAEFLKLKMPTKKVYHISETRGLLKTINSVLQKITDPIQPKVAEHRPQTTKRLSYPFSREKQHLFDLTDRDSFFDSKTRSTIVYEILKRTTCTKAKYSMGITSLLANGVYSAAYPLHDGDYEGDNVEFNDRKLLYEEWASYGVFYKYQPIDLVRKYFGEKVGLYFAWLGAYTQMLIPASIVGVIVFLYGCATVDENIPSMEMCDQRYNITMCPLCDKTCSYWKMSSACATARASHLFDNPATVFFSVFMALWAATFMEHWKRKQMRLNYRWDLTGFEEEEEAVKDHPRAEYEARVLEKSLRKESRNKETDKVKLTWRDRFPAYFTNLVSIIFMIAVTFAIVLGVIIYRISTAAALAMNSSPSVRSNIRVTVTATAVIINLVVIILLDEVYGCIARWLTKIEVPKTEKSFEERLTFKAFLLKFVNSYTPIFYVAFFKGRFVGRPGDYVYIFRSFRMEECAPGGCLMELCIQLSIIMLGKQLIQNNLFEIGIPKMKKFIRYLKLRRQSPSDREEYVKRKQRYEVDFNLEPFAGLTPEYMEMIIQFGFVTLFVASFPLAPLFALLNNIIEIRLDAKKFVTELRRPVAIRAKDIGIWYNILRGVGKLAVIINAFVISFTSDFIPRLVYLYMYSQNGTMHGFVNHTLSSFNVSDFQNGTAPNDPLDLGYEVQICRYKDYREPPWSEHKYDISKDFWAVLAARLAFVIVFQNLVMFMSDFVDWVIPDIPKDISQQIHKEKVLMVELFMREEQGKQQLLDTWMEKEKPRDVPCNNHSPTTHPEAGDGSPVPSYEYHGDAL
# GRIN3A LBD mod: modulates the human NR3A ligand-binding domain; NR3A LBD differential scanning fluorimetry, Tm shift; 0% = protein alone, 100% = glycine-bound protein; actives 2.5% (n = 340,000); Tm shift relative to glycine control, % at 25 µM; AID 1259313;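 active means melting temperature shift of at least 10% of the positive control shift, at one fixed dose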
# CRFBP-R2 agonist: CRF-BP/CRF-R2 complex agonism. HEK293 CRF-R2/CRF-BP, calcium dye fluorescence (FLIPR); percent of saturating CRF peptide response. activation, % at 13.2 µM. actives 0.46% (n = 350,000). AID 588473;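 active means activation of at least 50%, plus an integration ratio under a set limit after plate pattern correction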
# MPTP block: blocks calcium-induced mitochondrial swelling; isolated mouse mitochondria, Ca2+ swelling absorbance, 30 min; inhibition, % at 10 µM; actives 1.4% (n = 360,000); AID 602449;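 active means inhibition of 50% or more, scaled per plate between neutral and stimulator controls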
# ANO1 block: blocks the mouse calcium-activated chloride channel TMEM16A; Q8BHY3; HEK293 TMEM16A/YFP iodide influx fluorescence, ionomycin; normalized B-score (activity score, 25-100; higher = stronger inhibition) at 10 µM; actives 1.2% (n = 310,000); AID 588511;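 active means ratio plate-corrected score three or more library SD toward inhibition, starting fluorescence score within five deviations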;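 further: score derived from kinetic fluorescence span divided by baseline fluorescence per well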
# A number is an active result; n = inactive; x = no result shown; ! = not active in a repeat.
SMILES,CRFR2-BP antag,ANO1 activ,GRIN3A LBD mod,CRFBP-R2 agonist,MPTP block,ANO1 block
O=c1[nH]c(=O)n(C2CCCCC2)c(O)c1/C=C/C=Nc1ccccc1,n,n,n,112,n,n
COc1ccc(Cn2c(O)c(/C=N/NC(=O)c3ccccc3)c(=O)[nH]c2=O)cc1,55,n,n,n,n,n
CCN(C(=O)Oc1ccccc1)c1ccc(C(O)(C(=O)OC)C(F)(F)F)cc1 (stereo unspecified),n,n,n,n,n,n
COc1ccc(C2SCC(=O)Nc3c2c(C)nn3-c2ccccc2)cc1 (stereo unspecified),n,n,10.8,n,n,n
S=C1NC2(CCCCC2)NC12CCCCC2,n,n,16.4,n,n,n
O=C(O)C(Cl)(Cl)Cl,n,x,n,n,n,n
COc1ccc(CN(CCc2c[nH]c3ccccc23)Cc2ccc(OC)cc2)cc1,63,n,n,n,n,x
CC(C)c1cc(Br)c(NC(=O)Nc2cccnc2)c(Br)c1,n,n,n,n,n,n
COc1ccc(Cn2c(O)c(/C=N/NC(=O)c3ccncc3)c(=O)[nH]c2=O)cc1,n,n,n,n,n,n
CCN(CC)c1ccc(/C=C2\C(=O)NC(=S)N(c3ccc(OC)cc3OC)C2=O)o1,n,n,n,n,n,n
Cc1ccc(-n2nc(C)c3c2NC(=O)CSC3c2ccc3c(c2)OCO3)cc1 (stereo unspecified),n,n,n,n,n,n
O=c1[nH]c(=O)n(Cc2ccc(F)cc2)c(O)c1C=NCCN1CCCCC1,n,n,19.9,n,n,n
O=c1[nH]c(=O)n(-c2ccccc2)c(O)c1/C=C/C=Nc1ccccc1,n,n,n,n,n,n
COc1ccc(N2C(=O)/C(=C/C=C/c3ccccc3[N+](=O)[O-])C(=O)NC2=S)cc1,n,x,100,n,x,x
CN1C[C@H](CO)C=C2c3cccc4[nH]cc(c34)C[C@H]21,n,n,n,n,n,n
CC1(C(O)(C#CCN2CCCCC2)c2ccccc2)CCCC1 (stereo unspecified),n,n,n,n,n,n
C[C@]12CCC3C(C(=O)C[C@H]4C[C@@H](O)CC[C@]34C)C1CCC2=O (stereo partly specified),n,n,n,n,n,x
Nc1cc(Cl)c2nonc2c1[N+](=O)[O-],58,n,n,n,n,n
CCOC(=O)C(C)Oc1cc(C)cc2oc(=O)c3c(c12)CCCC3 (stereo unspecified),n,n,15.3,n,n,n
N[C@@H](Cc1c[nH]c2ccccc12)c1nnc(SCc2ccc(F)cc2)o1,n,n,13,n,n,x
COC(=O)Cn1cc(C=C2C(=O)NC(=O)NC2=O)c2ccccc21,n,n,n,n,n,n
COCCO[C@H]1CCC2C3CC=C4C[C@@H](O)CC[C@]4(C)C3CC[C@@]21C (stereo partly specified),n,n,n,n,n,x
Cc1ccc(-n2c(O)c(/C=C/C=Nc3ccccc3)c(=O)[nH]c2=O)cc1,n,n,n,53,n,n
CN1C(=O)C(=Cc2ccc(N3CCCCC3)o2)C(=O)N(C)C1=S,n,n,n,133,n,n
CCOC(=O)C(O)(c1ccc(NC(=O)Oc2ccccc2)cc1)C(F)(F)F (stereo unspecified),n,n,16.4,n,n,n
SMILES,CRFR2-BP antag,ANO1 activ,GRIN3A LBD mod,CRFBP-R2 agonist,MPTP block,ANO1 block
CSc1ncc(CN2CCCC(C(=O)c3ccccc3SC)C2)cn1 (stereo unspecified),n,n,n,n,n,n
Nc1c2c(nc3ccccc13)CCN(Cc1ccccc1)C2,n,n,n,69,n,n
CN1C2CCC1C(C(=O)O)C(O)C2 (stereo unspecified),n,n,n,n,n,x
O=C(c1ccc(Cl)cc1)C1CCCN(C2CCSCC2)C1 (stereo unspecified),n,n,n,n,n,n
CCN(CC)c1ccc(/C=C2\C(=O)NC(=S)N(C)C2=O)o1,n,n,n,58,n,n
O=c1[nH]c(=S)n(-c2ccc(Cl)cc2)c(O)c1C=Nc1ccc(N2CCOCC2)cc1,n,n,n,52.9,n,n
COC1C(C)OC(OC2CC(C)(O)Cc3cc4c(c(O)c32)C(=O)c2c(O)cc3c(c2C4=O)OC2OC3(C)C(O)C(N(C)C)C2O)C(OC)C1(C)OC (stereo unspecified),n,n,n,198.1,n,x
C/C1=C\[C@@H](C)C/C=C/[C@H]2[C@@H]3O[C@]3(C)[C@@H](C)[C@H]3[C@H](Cc4c[nH]c5ccccc45)NC(=O)[C@]32C(=O)/C=C/C(=O)[C@@H]1O,n,-10.8,n,n,n,100
